Holding throughout (set-up): scale not given: direction of the effect not stated beside the values
Assay [1] has as its target Protein translocase subunit SecA (Escherichia coli (strain K12)) (UniProt P10408). Put plainly: Assay to Identify E. coli SecA ATPase Inhibitors. The class given is functional. The note with it: 30 µM.
For assay [2], the target named is T1, Ubiquitin-activating enzyme e1, putative (Leishmania donovani (strain BPK282A1)) (UniProt E9BSI1).
T1 sequence (whole entry): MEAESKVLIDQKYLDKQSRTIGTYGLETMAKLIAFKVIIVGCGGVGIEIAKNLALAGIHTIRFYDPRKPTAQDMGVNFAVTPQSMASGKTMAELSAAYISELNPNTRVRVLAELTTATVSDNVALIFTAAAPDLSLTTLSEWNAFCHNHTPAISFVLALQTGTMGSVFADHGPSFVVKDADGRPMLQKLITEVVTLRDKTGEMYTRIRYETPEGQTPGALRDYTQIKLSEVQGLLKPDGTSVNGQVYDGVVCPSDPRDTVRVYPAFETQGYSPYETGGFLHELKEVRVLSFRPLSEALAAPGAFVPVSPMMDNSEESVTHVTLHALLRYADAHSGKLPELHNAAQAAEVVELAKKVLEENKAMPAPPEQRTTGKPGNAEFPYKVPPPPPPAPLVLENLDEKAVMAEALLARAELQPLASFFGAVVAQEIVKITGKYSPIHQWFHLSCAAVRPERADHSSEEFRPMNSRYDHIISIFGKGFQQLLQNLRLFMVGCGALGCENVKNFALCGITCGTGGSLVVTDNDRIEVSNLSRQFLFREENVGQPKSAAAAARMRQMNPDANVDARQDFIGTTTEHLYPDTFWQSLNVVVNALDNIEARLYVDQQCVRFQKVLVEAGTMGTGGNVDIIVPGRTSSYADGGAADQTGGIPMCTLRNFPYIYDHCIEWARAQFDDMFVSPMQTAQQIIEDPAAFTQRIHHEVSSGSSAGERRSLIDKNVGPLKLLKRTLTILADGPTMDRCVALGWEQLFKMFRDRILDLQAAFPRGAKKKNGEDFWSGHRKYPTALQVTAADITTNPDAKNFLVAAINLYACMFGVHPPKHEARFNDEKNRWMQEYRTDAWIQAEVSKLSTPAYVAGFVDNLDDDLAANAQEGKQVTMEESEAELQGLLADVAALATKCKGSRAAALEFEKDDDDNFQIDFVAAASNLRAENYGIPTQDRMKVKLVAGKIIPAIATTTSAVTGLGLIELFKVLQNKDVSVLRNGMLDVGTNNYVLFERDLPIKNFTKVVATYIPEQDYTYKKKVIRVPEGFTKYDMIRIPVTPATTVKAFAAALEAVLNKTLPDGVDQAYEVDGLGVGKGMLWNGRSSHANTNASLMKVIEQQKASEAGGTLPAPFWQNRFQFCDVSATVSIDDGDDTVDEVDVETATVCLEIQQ
Put plainly: Leishmania donovani Ubiquitin Activating Enzyme (LdE1). The class given is functional. The conditions noted are these: 30 µM.

The target of assay [3] is Sialic acid-binding Ig-like lectin 9 (Homo sapiens) (UniProt Q9Y336). Put plainly: Hs-Siglec9 ALPHAscreen SOP 20170721. The conditions noted are these: 10 µM. (In Alpha technology, singlet oxygen from a donor bead excites a nearby acceptor bead.)
The subject of a further assay is Trypanosoma cruzi. Put plainly: Trypanosoma cruzi phosphomannomutase and mannose-1-phosphate guanylyltransferase assay. The class given is functional. The note with it: 10 µM.
The target of assay [4] is T2, Arginase-2, mitochondrial (Homo sapiens) (UniProt P78540).
T2 sequence (whole entry): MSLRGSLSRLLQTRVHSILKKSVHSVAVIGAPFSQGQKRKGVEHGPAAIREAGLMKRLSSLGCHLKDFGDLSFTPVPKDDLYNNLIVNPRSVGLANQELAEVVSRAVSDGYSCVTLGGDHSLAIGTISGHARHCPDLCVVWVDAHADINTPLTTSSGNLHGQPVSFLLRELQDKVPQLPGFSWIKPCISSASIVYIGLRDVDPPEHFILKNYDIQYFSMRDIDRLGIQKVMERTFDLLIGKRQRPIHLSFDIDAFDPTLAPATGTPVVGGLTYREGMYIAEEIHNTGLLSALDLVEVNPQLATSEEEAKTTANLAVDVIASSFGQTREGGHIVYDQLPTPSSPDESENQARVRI
Put plainly: in vitro enzyme assay to detect the production of urea directly proportional to the activity of Arginase II. Note: in the data most compounds retested in dose-response had high values. It is filed as functional. The note with it: 33.3 µM.

The target of assay [5] is T3, Proteasome subunit beta (Trypanosoma cruzi) (UniProt O96673).
T3 sequence (whole entry): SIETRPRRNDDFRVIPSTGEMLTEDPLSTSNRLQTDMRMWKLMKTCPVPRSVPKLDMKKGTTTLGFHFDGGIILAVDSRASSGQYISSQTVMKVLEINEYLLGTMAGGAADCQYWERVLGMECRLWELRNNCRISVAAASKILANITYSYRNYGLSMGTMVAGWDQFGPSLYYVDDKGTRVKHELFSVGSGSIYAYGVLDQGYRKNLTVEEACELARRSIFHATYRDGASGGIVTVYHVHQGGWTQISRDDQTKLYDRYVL
Put plainly: Trypanosoma cruzi proteasome chymotrypsin-like activity (TcProtChymo) assay. Note: in the data most compounds retested in dose-response had high values. The class given is functional. The conditions noted are these: 9.37 µM.

For the next assay, the species on record is Homo sapiens. Put plainly: To identify inhibition of the IFN signalling (Jak-Stat) pathway via expression of an eGFP reporter gene under the control of an IFN-stimulated response element (ISRE) containing MxA promoter. The note with it: 30 µM. The class given is functional. For orientation: Reporter assays use an easily measured gene product as a stand-in for the process of interest.

Assay [6] deals with T4, Tyrosyl-tRNA synthetase, putative (Trypanosoma cruzi (strain CL Brener)) (UniProt Q4DSP6).
T4 sequence (whole entry): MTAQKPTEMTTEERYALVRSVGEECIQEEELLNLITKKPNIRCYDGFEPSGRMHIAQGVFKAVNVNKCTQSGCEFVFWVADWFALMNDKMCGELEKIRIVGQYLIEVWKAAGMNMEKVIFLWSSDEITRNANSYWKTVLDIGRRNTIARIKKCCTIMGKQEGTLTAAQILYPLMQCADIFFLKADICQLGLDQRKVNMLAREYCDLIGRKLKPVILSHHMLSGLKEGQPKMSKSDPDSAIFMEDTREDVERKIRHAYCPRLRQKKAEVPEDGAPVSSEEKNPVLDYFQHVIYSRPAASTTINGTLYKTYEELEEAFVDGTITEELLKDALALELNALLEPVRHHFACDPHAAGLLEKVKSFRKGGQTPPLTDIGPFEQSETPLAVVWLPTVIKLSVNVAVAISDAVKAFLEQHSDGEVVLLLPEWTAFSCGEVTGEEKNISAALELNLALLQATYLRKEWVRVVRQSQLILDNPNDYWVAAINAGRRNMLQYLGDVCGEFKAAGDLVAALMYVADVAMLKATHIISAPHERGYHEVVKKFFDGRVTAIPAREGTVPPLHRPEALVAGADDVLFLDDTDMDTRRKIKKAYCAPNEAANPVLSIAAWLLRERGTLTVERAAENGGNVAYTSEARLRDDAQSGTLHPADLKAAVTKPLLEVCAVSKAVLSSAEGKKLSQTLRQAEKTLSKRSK
Put plainly: Trypanosoma cruzi tyrosyl tRNA synthetase (TcYRS) _High Tyrosine SOP. Note: in the data most compounds retested in dose-response had high values. It is filed as functional. The conditions noted are these: 30 µM.

For assay [7], the target named is T4, Tyrosyl-tRNA synthetase, putative (Trypanosoma cruzi (strain CL Brener)). Put plainly: Trypanosoma cruzi tyrosyl tRNA synthetase (TcYRS) SOP. The note with it: 30 µM. The class given is functional.
Assay [8] addresses Chromo domain-containing protein 1 (Saccharomyces cerevisiae (strain ATCC 204508 / S288c) (Baker's yeast)) (UniProt P32657). Description: ScCHD-1 Enzyme Inhibition Assay. Note: in the data most compounds retested in dose-response had high values. The class given is functional. The conditions noted are these: 30 µM.

Structures are written as SMILES. For part of these data: Entries with a potency or affinity are not part of this list.

Sequence of Chromo domain-containing protein 1 (Saccharomyces cerevisiae (strain ATCC 204508 / S288c) (Baker's yeast)) (P32657 whole entry, the tested form may be a part): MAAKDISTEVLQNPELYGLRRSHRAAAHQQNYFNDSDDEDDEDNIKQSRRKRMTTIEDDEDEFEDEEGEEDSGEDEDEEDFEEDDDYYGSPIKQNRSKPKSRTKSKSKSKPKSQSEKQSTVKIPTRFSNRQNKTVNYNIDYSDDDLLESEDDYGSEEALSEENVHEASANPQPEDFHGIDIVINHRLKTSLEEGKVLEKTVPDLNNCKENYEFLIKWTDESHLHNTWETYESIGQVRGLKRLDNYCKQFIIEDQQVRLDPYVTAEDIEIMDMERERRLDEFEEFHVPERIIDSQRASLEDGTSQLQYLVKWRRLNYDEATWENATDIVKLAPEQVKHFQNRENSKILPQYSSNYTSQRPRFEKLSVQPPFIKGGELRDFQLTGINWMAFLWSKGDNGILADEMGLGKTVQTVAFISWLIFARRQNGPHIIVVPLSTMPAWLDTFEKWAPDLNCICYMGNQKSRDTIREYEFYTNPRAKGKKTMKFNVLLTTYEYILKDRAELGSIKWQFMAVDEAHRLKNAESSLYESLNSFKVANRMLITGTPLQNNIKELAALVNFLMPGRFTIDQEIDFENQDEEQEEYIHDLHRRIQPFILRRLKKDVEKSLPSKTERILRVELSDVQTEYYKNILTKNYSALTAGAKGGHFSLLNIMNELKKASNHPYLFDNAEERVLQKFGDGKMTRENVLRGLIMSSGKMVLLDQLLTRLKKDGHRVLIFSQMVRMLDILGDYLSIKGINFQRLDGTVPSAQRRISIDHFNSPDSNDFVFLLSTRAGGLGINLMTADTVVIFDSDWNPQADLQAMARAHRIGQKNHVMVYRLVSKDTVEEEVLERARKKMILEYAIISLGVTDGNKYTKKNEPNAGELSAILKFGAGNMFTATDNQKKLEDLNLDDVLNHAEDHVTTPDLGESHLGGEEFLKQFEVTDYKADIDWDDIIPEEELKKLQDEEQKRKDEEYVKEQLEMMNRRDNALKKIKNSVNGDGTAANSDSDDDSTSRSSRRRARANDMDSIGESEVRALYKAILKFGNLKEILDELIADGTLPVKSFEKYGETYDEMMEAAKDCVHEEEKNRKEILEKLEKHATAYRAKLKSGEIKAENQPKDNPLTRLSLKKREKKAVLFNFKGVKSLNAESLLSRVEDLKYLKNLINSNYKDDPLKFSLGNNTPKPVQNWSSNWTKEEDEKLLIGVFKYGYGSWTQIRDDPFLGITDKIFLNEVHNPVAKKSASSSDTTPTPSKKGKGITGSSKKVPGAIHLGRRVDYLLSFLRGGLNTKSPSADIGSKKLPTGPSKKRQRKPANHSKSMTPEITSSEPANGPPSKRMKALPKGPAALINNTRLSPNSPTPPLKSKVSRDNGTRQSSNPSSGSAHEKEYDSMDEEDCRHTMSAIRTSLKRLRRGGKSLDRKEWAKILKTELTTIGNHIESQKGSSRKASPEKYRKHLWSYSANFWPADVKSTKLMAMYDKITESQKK
Sequence of Protein translocase subunit SecA (Escherichia coli (strain K12)) (P10408 whole entry): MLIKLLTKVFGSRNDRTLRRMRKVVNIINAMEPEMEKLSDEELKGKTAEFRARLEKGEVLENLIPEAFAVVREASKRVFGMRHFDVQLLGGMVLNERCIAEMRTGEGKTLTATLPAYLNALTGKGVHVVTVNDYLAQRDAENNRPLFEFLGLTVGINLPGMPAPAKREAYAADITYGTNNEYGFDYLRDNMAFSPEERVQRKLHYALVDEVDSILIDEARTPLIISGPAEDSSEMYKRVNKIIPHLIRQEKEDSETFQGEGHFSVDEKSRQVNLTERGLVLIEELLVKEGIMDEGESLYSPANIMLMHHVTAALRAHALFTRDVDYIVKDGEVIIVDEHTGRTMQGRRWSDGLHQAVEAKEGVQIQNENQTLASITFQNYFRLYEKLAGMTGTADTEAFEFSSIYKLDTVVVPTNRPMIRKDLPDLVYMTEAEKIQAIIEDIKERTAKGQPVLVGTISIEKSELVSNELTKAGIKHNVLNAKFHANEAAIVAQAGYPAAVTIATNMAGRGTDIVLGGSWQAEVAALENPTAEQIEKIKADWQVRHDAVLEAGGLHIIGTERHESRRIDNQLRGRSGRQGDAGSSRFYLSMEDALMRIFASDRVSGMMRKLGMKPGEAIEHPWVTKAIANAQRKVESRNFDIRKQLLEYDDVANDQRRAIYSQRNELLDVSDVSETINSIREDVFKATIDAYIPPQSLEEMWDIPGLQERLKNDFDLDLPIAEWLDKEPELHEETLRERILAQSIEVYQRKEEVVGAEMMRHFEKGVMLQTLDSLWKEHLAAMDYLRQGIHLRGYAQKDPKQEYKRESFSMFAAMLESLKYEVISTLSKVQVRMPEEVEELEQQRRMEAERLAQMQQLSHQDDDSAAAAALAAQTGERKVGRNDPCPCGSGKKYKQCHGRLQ
Sequence of Sialic acid-binding Ig-like lectin 9 (Homo sapiens) (Q9Y336 whole entry): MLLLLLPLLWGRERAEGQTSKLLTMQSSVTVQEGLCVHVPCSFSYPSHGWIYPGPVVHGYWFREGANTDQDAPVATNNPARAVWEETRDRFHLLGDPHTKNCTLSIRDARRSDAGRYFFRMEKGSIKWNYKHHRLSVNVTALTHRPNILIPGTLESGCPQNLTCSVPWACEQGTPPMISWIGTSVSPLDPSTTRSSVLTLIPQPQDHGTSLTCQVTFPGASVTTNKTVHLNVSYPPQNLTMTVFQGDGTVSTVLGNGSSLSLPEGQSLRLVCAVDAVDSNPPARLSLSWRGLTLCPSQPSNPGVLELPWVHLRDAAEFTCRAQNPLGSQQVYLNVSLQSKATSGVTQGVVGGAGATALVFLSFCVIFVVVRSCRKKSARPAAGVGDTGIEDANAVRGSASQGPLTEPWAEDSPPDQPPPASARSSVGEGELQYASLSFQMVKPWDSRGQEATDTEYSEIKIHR

`COC[C@@H]1CC[C@H]2[C@H](CCN2S(=O)(=O)c2cccc(C)c2)O1`: the Percent Effect in assay [1] was -1.1%; in assay [2], 6.49%; in assay [3], -6.71%; in the assay on Trypanosoma cruzi, -4.38%; in [4], 2.43%; in assay [5] it was 16.1%. For the same molecule, the Percent Effect in the assay filed under Homo sapiens was -2.75%; in assay [6], 0.526%; in assay [7], 5.13%; in assay [8] it was -2.87%.
Turning to `c1cnn(CC2CCCN2Cc2nc(-c3ccoc3)no2)c1` (stereo not given), the Percent Effect in assay [1] was -4.7%; in assay [2], 5.33%; in assay [3], 2.88%; in the assay on Trypanosoma cruzi it was 3.41%; in assay [4], -4.88%; in [5], 10.3%. Also, the Percent Effect was -9.56% in the assay filed under Homo sapiens, 4.74% in assay [6], 7.69% in assay [7] and -12.5% in [8].
As to `O=C(C1CCOC1)N1CC[C@@H](O)[C@@H]1Cc1ccccc1` (stereo not given in full), the Percent Effect in assay [1] was -4.39%; in assay [2] it was -14.3%; in assay [3], -3.29%; with Trypanosoma cruzi, -10.1%; in [4] it was 3.2%; in assay [5], 6.09%. In addition, the Percent Effect is -3.1% in the assay filed under Homo sapiens, -28% in assay [6], -60% in [7] and -3.36% in assay [8].
Consider `CCN(CC1CCOC1)C(=O)Nc1ccc(OC)nc1` (stereo not given), for which the Percent Effect in assay [1] is -0.796%; in assay [2], 17.9%; in assay [3] it was -22.4%; with Trypanosoma cruzi it was 2.35%; in [4], 2.46%; in assay [5], 18.2%. Also, the Percent Effect in the assay filed under Homo sapiens is 15.6%; in assay [6] it was 2.39%; in [7], 22.9%; in assay [8], -7.72%.
Take `COC1CC2(CCN(Cc3ccc4c(c3)OCO4)CC2)C1`: the Percent Effect in assay [1] is -2.7%; in assay [2] it was 24.7%; in [3] it was -4%; in the assay on Trypanosoma cruzi, -2.63%; in assay [4], 1.83%; in assay [5], 10%. The Percent Effect is -11.4% in the assay filed under Homo sapiens, 6.76% in assay [6], 12.5% in assay [7] and -8.26% in assay [8].
In the case of `CCC1CN(C(=O)NCCOc2ccc3c(c2)OCO3)CCO1` (stereo not given), the Percent Effect was 1.77% in [1]; 18.2% in assay [2]; -3.28% in assay [3]; -3.36% in the assay on Trypanosoma cruzi; 5.53% in assay [4]; 15.4% in assay [5]. In addition, the Percent Effect was 1.58% in the assay listed under Homo sapiens, 4.9% in [6], 16.5% in [7] and -6.67% in assay [8].
Regarding `COc1ccc(C2CC(=O)Nc3c2cnn3C2CCCC2)cc1` (stereo not given), the Percent Effect in [1] was -8.84%; in assay [2] it was -2.7%; in [3], -0.717%; in the assay with Trypanosoma cruzi it was 2.62%; in [4], 2.45%; in assay [5], 5.31%. Moreover, the Percent Effect in the assay filed under Homo sapiens was 8.51%; in assay [6], 6.92%; in assay [7] it was 4.88%; in assay [8], -1.74%.
For `O=C(CCC1CCN(Cc2ncc[nH]2)CC1)Nc1ccccc1Cl`, the Percent Effect in [1] was -2.38%; in [2], -5.41%; in [3] it was -2.45%; in the assay with Trypanosoma cruzi, -0.291%; in [4], -2.45%; in [5] it was 8.56%. The Percent Effect in the assay listed under Homo sapiens was 0.831%; in assay [6] it was -0.532%; in [7] it was 0%; in [8] it was 4.74%.
For the molecule `Cc1nc(C)n(CC2CCCN2Cc2cn3ccsc3n2)n1` (stereo not given), the Percent Effect is 1.01% in [1]; 12.8% in [2]; -7.58% in assay [3]; -2.72% in the assay with Trypanosoma cruzi; -1.23% in assay [4]; 19% in assay [5]. The Percent Effect in the assay listed under Homo sapiens is 27.5%; in [6], 3.35%; in [7], 13.2%; in assay [8] it was -5.22%.
Turning to `COCC(C)N(C)C(=O)c1nc(S(C)(=O)=O)n2ccccc12` (stereo not given), the Percent Effect in assay [1] is -8.81%; in assay [2] it was 2.56%; in [3], -5.8%; in the assay on Trypanosoma cruzi, -2.35%; in [4] it was -2.05%; in assay [5] it was -0.256%. The Percent Effect in the assay filed under Homo sapiens is 24.6%; in assay [6], 5.26%; in assay [7], 8.43%; in [8], -0.536%.
For `O=C(Nc1nccs1)NC1CCN(Cc2ccccc2)C1` (stereo not given), the Percent Effect in [1] is 0.43%; in assay [2], 15.4%; in assay [3], -11.5%; with Trypanosoma cruzi it was 7.04%; in [4] it was 4.51%; in assay [5], 9.13%. Also, the Percent Effect in the assay filed under Homo sapiens was -11.6%; in assay [6] it was 6.22%; in [7] it was 22.9%; in assay [8], 1.47%.
As for `Cc1cnc(CN(C)C2CCN(Cc3ccccc3C#N)C2)o1` (stereo not given), the Percent Effect in [1] was 0.623%; in assay [2], 13.3%; in assay [3], -5.38%; in the assay with Trypanosoma cruzi, -5.82%; in assay [4] it was 3.1%; in assay [5], 18.4%. Besides, the Percent Effect is 2.92% in the assay filed under Homo sapiens, 3.68% in assay [6], 7.69% in assay [7] and -11.8% in assay [8].
